Source: PubChem BioAssay (NCI)
About 79,000 compounds went through this panel and 15% of them were active in at least one assay; those are over-represented in the sample as a whole. Activity calls are given as the source filed them. Rule as the data show it: active = growth inhibition above about 70%; inactive = the rest.

How the values were obtained:
[1] = NCI Yeast Anticancer Drug Screen. Data for the rad50 strain (AID 155);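 also: 0% = growth of vehicle-only cultures of the same strain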; settings: S. cerevisiae rad50 strain growth inhibition, stronger effect = higher value
Procedure, shortened: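 Compounds were tested on a yeast strain with an engineered DNA damage repair alteration; the reported value is growth inhibition normalised to vehicle treatment.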

[2] = NCI Yeast Anticancer Drug Screen. Data for the mec2-1 strain (AID 157); settings: S. cerevisiae mec2-1 strain, stronger effect = higher value
Procedure, shortened: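 Strain: mec2-1 (DNA repair/cell cycle alteration). Compound exposure, then growth measured; inhibition expressed relative to vehicle.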

[3] = NCI Yeast Anticancer Drug Screen. Data for the sgs1 mgt1 strain (AID 161);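 also: 0% = growth of cultures given vehicle only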; settings: S. cerevisiae sgs1 mgt1 strain, stronger effect = higher value
Procedure, shortened: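 Mutant yeast exposed to compound; growth scored against vehicle-only wells.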

[4] = NCI Yeast Anticancer Drug Screen. Data for the cln2 rad14 strain (AID 165);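 also: 0% = growth equal to vehicle treated cultures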; settings: S. cerevisiae cln2 rad14 strain, stronger effect = higher value
Procedure, shortened: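 Compounds are applied to the cln2 rad14 yeast strain, and growth is then compared with that of vehicle-treated cultures to give inhibition.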

[5] = NCI Yeast Anticancer Drug Screen. Data for the bub3 strain (AID 167); settings: S. cerevisiae bub3 mutant strain, stronger effect = higher value
Procedure, shortened: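 Growth of a checkpoint-deficient yeast mutant is measured after compound exposure. Values represent inhibition relative to vehicle.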

[6] = NCI Yeast Anticancer Drug Screen. Data for the mlh1 rad18 strain (AID 175); settings: S. cerevisiae mlh1 rad18 strain growth inhibition, stronger effect = higher value
Procedure, shortened: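 Read-out is yeast growth inhibition, calculated against vehicle-only controls. The compound was applied to a strain engineered with DNA damage repair alterations.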

[7] = at 5.0 µM (retest, dose inferred, filed as 0.5)
[8] = at 50.0 µM (retest, dose inferred, filed as 5.0)

Measured: growth inhibition

O=S1(=O)c2ccccc2C(Br)C1Br (stereo not given)
inactive: [1]; [7] 31% | [2]; [7] 30% | [3]; [7] 27% | [3]; at 50.0 µM 58.4% | [4]; [7] 22% | [5]; [7] 25% | [6]; [7] 56%
active: [1]; [8] 98% | [1]; at 50.0 µM 99.2% | [2]; [8] 99% | [2]; at 50.0 µM 99.5% | [3]; [8] 99% | [4]; [8] 99% | [4]; at 50.0 µM 99% | [5]; [8] 98% | [5]; at 50.0 µM 99.6% | [6]; [8] 99% | [6]; at 50.0 µM 99.3%

CC1=Nc2ccccc2C1C(Cc1ccccc1N)c1c(C)[nH]c2ccccc12 (stereo not given)
inactive: [1]; [7] 15% | [2]; [7] 16% | [3]; [7] 11% | [4]; [7] 15% | [5]; [7] 7% | [6]; [7] 11%
active: [1]; [8] 97% | [1]; at 50.0 µM 95.6% | [2]; [8] 95% | [2]; at 50.0 µM 95.4% | [3]; [8] 90% | [3]; at 50.0 µM 88.8% | [4]; [8] 98% | [4]; at 50.0 µM 94.5% | [5]; [8] 95% | [5]; at 50.0 µM 89.6% | [6]; [8] 96% | [6]; at 50.0 µM 97%

CCOC(=O)c1[nH]c(Br)c(-c2ccc(OC)c(OC)c2)c1Br
inactive: [1]; [7] 1% | [2]; [7] -8% | [2]; at 50.0 µM 63.5% | [3]; [7] 1% | [4]; [7] 26% | [5]; [7] -2% | [6]; [7] 8%
active: [1]; [8] 98% | [1]; at 50.0 µM 92.1% | [2]; [8] 97% | [3]; [8] 98% | [3]; at 50.0 µM 97.2% | [4]; [8] 99% | [4]; at 50.0 µM 88.8% | [5]; [8] 99% | [5]; at 50.0 µM 88% | [6]; [8] 97% | [6]; at 50.0 µM 94.2%

O=[N+]([O-])c1ccc(S(=O)/N=C/c2ccccc2)c([N+](=O)[O-])c1 (stereo not given)
inactive: [1]; [7] -2% | [1]; at 50.0 µM 48.2% | [2]; [7] -4% | [2]; at 50.0 µM 45.5% | [3]; [7] 2% | [3]; at 50.0 µM 67.6% | [4]; [7] 1% | [4]; at 50.0 µM 9% | [5]; [7] -4% | [5]; at 50.0 µM 25.9% | [6]; [7] -4%
active: [1]; [8] 96% | [2]; [8] 98% | [3]; [8] 94% | [4]; [8] 82% | [5]; [8] 97% | [6]; [8] 97% | [6]; at 50.0 µM 74.3%

CCNCC(O)COc1ccc2c(c1)[n+]([O-])nc(N)[n+]2[O-] (stereo not given)
active: [1]; [8] 75% | [2]; [8] 88% | [2]; at 50.0 µM 70% | [5]; [8] 84% | [6]; [8] 91%
inactive: [1]; [7] 39% | [1]; at 50.0 µM 61.1% | [2]; [7] 31% | [3]; [7] 42% | [3]; [8] 60% | [3]; at 50.0 µM 62.8% | [4]; [7] 42% | [4]; [8] 41% | [4]; at 50.0 µM 40.9% | [5]; [7] 47% | [5]; at 50.0 µM 63% | [6]; [7] 50% | [6]; at 50.0 µM 58.8%

Oc1ccc2ccccc2c1CNc1ccc2ccccc2c1
inactive: [1]; [7] 8% | [1]; [8] 57% | [2]; [7] 10% | [2]; [8] 15% | [3]; [7] 11% | [3]; [8] 69% | [4]; [7] -1% | [4]; [8] 18% | [5]; [7] 0% | [5]; [8] 60% | [6]; [7] 12% | [6]; [8] 67%
active: [1]; at 50.0 µM 95.9% | [2]; at 50.0 µM 98.7% | [3]; at 50.0 µM 98.8% | [4]; at 50.0 µM 97.8% | [5]; at 50.0 µM 95.4% | [6]; at 50.0 µM 98.5%

O/N=C1/C(=C/c2ccc3c(c2)OCO3)CCCC1C(NO)c1ccc2c(c1)OCO2 (stereo not given)
inactive: [1]; [7] -2% | [1]; [8] 65% | [2]; [7] -2% | [2]; [8] 3% | [3]; [7] 4% | [3]; [8] 50% | [4]; [7] -5% | [4]; [8] 25% | [4]; at 50.0 µM -7.15% | [5]; [7] -2% | [5]; [8] 51% | [5]; at 50.0 µM 38.4% | [6]; [7] -3% | [6]; [8] 27%
active: [1]; at 50.0 µM 82.3% | [2]; at 50.0 µM 90.5% | [3]; at 50.0 µM 97% | [6]; at 50.0 µM 97.4%

CC1(C)CCC2(CC1)CC(=O)OC(=O)C2
inactive: [1]; [7] -159% | [1]; [8] -162% | [1]; at 50.0 µM -3.9% | [2]; [7] -50% | [2]; [8] -54% | [2]; at 50.0 µM 18.5% | [3]; [7] -64% | [3]; [8] -62% | [3]; at 50.0 µM 6.6% | [4]; [7] -59% | [4]; [8] -59% | [4]; at 50.0 µM 27.8% | [5]; [7] -71% | [5]; [8] -82% | [5]; at 50.0 µM -3.4% | [6]; [7] -145% | [6]; [8] -117% | [6]; at 50.0 µM 3.95%

CN(C)c1ccc(C=Nc2cnc3ccccc3c2)cc1
inactive: [1]; [7] -10% | [1]; [8] 10% | [1]; at 50.0 µM -54.4% | [2]; [7] -5% | [2]; [8] -13% | [2]; at 50.0 µM -14.3% | [3]; [7] -4% | [3]; [8] -1% | [3]; at 50.0 µM -3.05% | [4]; [7] -32% | [4]; [8] -14% | [4]; at 50.0 µM -43.7% | [5]; [7] 2% | [5]; [8] 5% | [5]; at 50.0 µM -3.65% | [6]; [7] 0% | [6]; [8] 10% | [6]; at 50.0 µM -6.35%

Clc1ccccc1CCc1cc(-c2ccccc2)n[nH]1
inactive: [1]; [7] -14% | [2]; [7] -26% | [3]; [7] -6% | [4]; [7] -13% | [5]; [7] 16% | [6]; [7] -4%
active: [1]; [8] 97% | [1]; at 50.0 µM 96.8% | [2]; [8] 98% | [2]; at 50.0 µM 94.7% | [3]; [8] 97% | [3]; at 50.0 µM 95.6% | [4]; [8] 97% | [4]; at 50.0 µM 88.9% | [5]; [8] 97% | [5]; at 50.0 µM 93.2% | [6]; [8] 97% | [6]; at 50.0 µM 97.7%
